Results from PubChem BioAssay.

These compounds were tested against PEG-3 (UniProt Q6IN02) (assay: inhibition of PEG-3 promoter-driven reporter – cell-based, HeLa, luciferase, CREF/GAPDH counter-screen panel, dose response (AID 624167)). Details: CREF/GAPDH counter-screens; HeLa PEG-Prom luciferase reporter, overnight, run 2, dose range 1, at 100 µM (top of the series) unless noted.
PEG-3, sequence (Q6IN02 whole entry, looked up): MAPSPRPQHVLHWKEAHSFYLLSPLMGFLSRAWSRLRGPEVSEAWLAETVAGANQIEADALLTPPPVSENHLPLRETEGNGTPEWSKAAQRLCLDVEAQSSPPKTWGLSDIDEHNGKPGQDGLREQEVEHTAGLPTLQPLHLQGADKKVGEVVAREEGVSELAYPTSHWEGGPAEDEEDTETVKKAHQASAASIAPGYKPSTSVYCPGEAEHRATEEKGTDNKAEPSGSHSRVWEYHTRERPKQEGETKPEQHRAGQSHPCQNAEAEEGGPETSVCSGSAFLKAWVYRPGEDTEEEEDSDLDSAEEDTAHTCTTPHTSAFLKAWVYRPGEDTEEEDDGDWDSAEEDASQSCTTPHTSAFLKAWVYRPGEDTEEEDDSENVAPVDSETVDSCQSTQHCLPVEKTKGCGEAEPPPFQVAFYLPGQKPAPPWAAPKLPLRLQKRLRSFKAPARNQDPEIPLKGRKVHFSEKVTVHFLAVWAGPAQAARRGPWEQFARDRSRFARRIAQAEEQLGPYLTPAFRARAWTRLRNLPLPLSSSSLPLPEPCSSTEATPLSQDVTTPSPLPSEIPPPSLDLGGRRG
Compound `O=C1/C(=C\c2cccc(O)c2O)SC(=S)N1Cc1ccccc1` has an inhibition of 101%. Work on `Cc1cc(C)c2nc(NNC(=O)c3ccc(S(=O)(=O)N4CC(C)CC(C)C4)cc3)sc2c1` (stereo unspecified) yielded an inhibition of 101%. For `Cc1ccc2oc(/N=C(\N)NC(=O)C(C)(C)C)nc2c1`, the inhibition was 94.5%. With `Cc1cc(C=C2C(=O)c3ccccc3C2=O)c(C)n1-c1ccccc1` the inhibition was 80.6%. `CC(C)(c1ccccc1)c1ccc(OCC(O)CNC2CCN(Cc3ccccc3)CC2)cc1` (stereo unspecified) was tested, and the inhibition was 98.9%. `CC(C)(C)c1ccc(Cn2c(=O)cnc3ccccc32)cc1` was tested, and the inhibition was 100%. `CC(C)c1ccc(-c2nc3ccccc3s2)cc1` showed an inhibition of 99.1%. For `O=C(/C=C/c1ccccc1)NC(NC(=S)Nc1cccc(Cl)c1)C(Cl)(Cl)Cl` (stereo unspecified), the inhibition was 99.4%. For `COc1ccc(C(O)(CC(C)C)C(CN2CCOCC2)c2ccccc2)cc1` (stereo unspecified), the inhibition was 100%. With `COc1cccc2sc(N(CCCN(C)C)C(=O)C(c3ccccc3)c3ccccc3)nc12` the inhibition was 95.1%. In the case of `O=C(CCSc1nc2ccccc2s1)N/N=C/c1c(O)ccc2ccccc12`, the inhibition is reported as 82.3%. `O=C(NC1=NCCS1)C1COc2ccccc2O1` (stereo unspecified) was tested, and the inhibition was 97.6%. With `COc1ccccc1C(=O)Nc1nc2ccccc2s1` the inhibition was 98%. For `COc1cc(/C=C/C(=O)N2CCC=CC2=O)cc(OC)c1OC`, the inhibition was 96.1%. `C=C(C)Cn1c(SCC(=O)N/N=C/c2c(O)ccc3ccccc23)nc2ccccc2c1=O` showed an inhibition of 7.84%. Compound `COC(=O)Cc1[nH]n(-c2nc3ccccc3s2)c(=O)c1C(C)=Nc1ccc(C)cc1` has an inhibition of 83.8%. For `O=C(/C=C/Nc1ccccc1Br)c1ccccn1`, the inhibition was 99.5%. For `CCN1C(=O)C(=Cc2cccc(OC)c2Oc2ccc([N+](=O)[O-])cc2[N+](=O)[O-])SC1=S`, the inhibition was 46.1%. `O=C(O)c1cccc(COc2ccc3c(c2)CCC3)c1` showed an inhibition of 99.1%. In the case of `C=CCc1cccc(/C=N/NC(=O)C(C)Nc2cccc(C)c2)c1O` (stereo unspecified), the inhibition is reported as 62%. In the case of `O=C1c2ccccc2S(=O)(=O)N1Cc1nc2ccccc2s1`, the inhibition is reported as 83.4%. Work on `C=CCn1c(COc2ccccc2)nnc1SC(C)C(=O)N/N=C/c1cc(Cl)ccc1O` (stereo unspecified) yielded an inhibition of 86%. `CCN1CCN(C(c2ccc(C(F)(F)F)cc2)c2ccc3cccnc3c2O)CC1` (stereo unspecified) showed an inhibition of 99.4%. For `O=C(N/N=C\c1c(O)ccc2ccccc12)c1ccc(Cn2cccn2)o1`, the inhibition was 75.1%. In the case of `Cc1cc(NC(c2ccc(Cl)cc2)c2ccc3cccnc3c2O)no1` (stereo unspecified), the inhibition is reported as 87.1%. `CCN(CC)c1ccc2nc3ccc(N)cc3[n+](-c3ccccc3)c2c1` gave an inhibition of 102%. For `CNC[C@H](CC1CCCCC1)NC[C@H](NCCC1CCCC1)[C@H](C)O`, the inhibition was 99.9%. Compound `COc1cc(/C=C/c2ccc3cccc(O)c3n2)c(Br)cc1O` has an inhibition of 96.1%. Compound `CCC(=O)NC(c1ccc(C)cc1)c1ccc2cccnc2c1O` (stereo unspecified) has an inhibition of 50.5%. In the case of `O=C(N/N=C\c1c(O)ccc2ccccc12)c1cncc(Br)c1`, the inhibition is reported as 79.4%. `Cc1cc(C(=O)COC(=O)C2=COCCO2)c(C)n1-c1ccccc1` was tested, and the inhibition was 101%.

What follows are compounds tested on Rat fibroblasts (CREF) in the same assay as above. Details: CREF/GAPDH counter-screens; run 1, dose range 1, at 100 µM (top of the series).
`Cc1cc(C)c2nc(NNC(=O)c3ccc(S(=O)(=O)N4CC(C)CC(C)C4)cc3)sc2c1` (stereo unspecified) showed an inhibition of 92.9%. `Cc1ccc2oc(/N=C(\N)NC(=O)C(C)(C)C)nc2c1` showed an inhibition of 82.5%. `CC(C)(C)c1ccc(Cn2c(=O)cnc3ccccc32)cc1` was tested, and the inhibition was 98.2%. Work on `O=C(CCSc1nc2ccccc2s1)N/N=C/c1c(O)ccc2ccccc12` yielded an inhibition of 40.6%. For `O=C(NC1=NCCS1)C1COc2ccccc2O1` (stereo unspecified), the inhibition was 86.9%. `COc1ccccc1C(=O)Nc1nc2ccccc2s1` was tested, and the inhibition was 100%. Work on `COC(=O)Cc1[nH]n(-c2nc3ccccc3s2)c(=O)c1C(C)=Nc1ccc(C)cc1` yielded an inhibition of 78.5%. For `O=C(/C=C/Nc1ccccc1Br)c1ccccn1`, the inhibition was 97.6%. Compound `O=C(O)c1cccc(COc2ccc3c(c2)CCC3)c1` has an inhibition of 91.1%. Work on `C=CCc1cccc(/C=N/NC(=O)C(C)Nc2cccc(C)c2)c1O` (stereo unspecified) yielded an inhibition of 39.7%. For `C=CCn1c(COc2ccccc2)nnc1SC(C)C(=O)N/N=C/c1cc(Cl)ccc1O` (stereo unspecified), the inhibition was 37.9%. `O=C(N/N=C\c1c(O)ccc2ccccc12)c1ccc(Cn2cccn2)o1` was tested, and the inhibition was 51.2%. For `Cc1cc(NC(c2ccc(Cl)cc2)c2ccc3cccnc3c2O)no1` (stereo unspecified), the inhibition was 37.2%. With `CCC(=O)NC(c1ccc(C)cc1)c1ccc2cccnc2c1O` (stereo unspecified) the inhibition was 16.7%. Work on `O=C(N/N=C\c1c(O)ccc2ccccc12)c1cncc(Br)c1` yielded an inhibition of 78.3%.

The compounds below were run on Rat fibroblasts (CREF) in the same assay as above. Details: CREF/GAPDH counter-screens; run 2, dose range 1, at 100 µM (top of the series).
`Cc1cc(C)c2nc(NNC(=O)c3ccc(S(=O)(=O)N4CC(C)CC(C)C4)cc3)sc2c1` (stereo unspecified) gave an inhibition of 95.6%. For `Cc1ccc2oc(/N=C(\N)NC(=O)C(C)(C)C)nc2c1`, the inhibition was 79.9%. With `CC(C)(C)c1ccc(Cn2c(=O)cnc3ccccc32)cc1` the inhibition was 84.5%. With `O=C(CCSc1nc2ccccc2s1)N/N=C/c1c(O)ccc2ccccc12` the inhibition was 38%. `O=C(NC1=NCCS1)C1COc2ccccc2O1` (stereo unspecified) gave an inhibition of 87.4%. `COc1ccccc1C(=O)Nc1nc2ccccc2s1` gave an inhibition of 99.5%. `COC(=O)Cc1[nH]n(-c2nc3ccccc3s2)c(=O)c1C(C)=Nc1ccc(C)cc1` gave an inhibition of 80.2%. For `O=C(/C=C/Nc1ccccc1Br)c1ccccn1`, the inhibition was 98.9%. Compound `O=C(O)c1cccc(COc2ccc3c(c2)CCC3)c1` has an inhibition of 89.3%. `C=CCc1cccc(/C=N/NC(=O)C(C)Nc2cccc(C)c2)c1O` (stereo unspecified) showed an inhibition of 47.8%. For `C=CCn1c(COc2ccccc2)nnc1SC(C)C(=O)N/N=C/c1cc(Cl)ccc1O` (stereo unspecified), the inhibition was 43.9%. `O=C(N/N=C\c1c(O)ccc2ccccc12)c1ccc(Cn2cccn2)o1` showed an inhibition of 41.5%. `Cc1cc(NC(c2ccc(Cl)cc2)c2ccc3cccnc3c2O)no1` (stereo unspecified) showed an inhibition of 44.8%. In the case of `CCC(=O)NC(c1ccc(C)cc1)c1ccc2cccnc2c1O` (stereo unspecified), the inhibition is reported as 31.4%. `O=C(N/N=C\c1c(O)ccc2ccccc12)c1cncc(Br)c1` showed an inhibition of 79.5%.
